In PubChem BioAssay (NCATS):
Results filed as inconclusive are left out. Where a call stands in place of a potency, no number is given. Activity calls are given as the source filed them. The call rests on the fitted dose curve; in most records, active means well fitted cell-killing curve with a large enough effect; inconclusive means small, poorly fitted or top-dose-only effect, or effect the other way; inactive means no such curve, though single readings can be large or run the other way.

Assay: qHTS of pediatric cancer cell lines to identify multiple opportunities for drug repurposing: Confirmatory screen for OHS-50 cells (AID 1347128);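 further: compound exposure lasted 48 h at 37 degrees C; nearly all actives have a fitted effect of over 55% in size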
Conditions: OHS-50 osteosarcoma cells viability; series mostly up to 45.9 µM
Procedure, shortened: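 Cells (500-1,000/well) in growth media were settled 5 h at 37 degrees C, then given compounds for 48 h. Viability was read as CellTiter-Glo luminescence. Primary runs used MIPE at 11 points (0.78 nM-46 µM) and NPC at 8 points (0.59 nM-46 µM); follow-ups used 11 points.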
Potency means the concentration at half of the fitted maximal effect.

| SMILES | Potency |
| --- | --- |
| O=NN(CCCl)C(=O)NCCCl | inactive |
| COc1cccc2cc(-c3nc(C4CCC(C(=O)O)CC4)n4ncnc(N)c34)[nH]c12 (stereo not given) | inactive |
| Nc1nc2c(ncn2COCCO)c(=O)[nH]1 | inactive |
| CCN(CC)CCCC(C)Nc1ccnc2cc(Cl)ccc12 (stereo not given) | inactive |
| COCC(=O)NCC=Cc1ccc2ncnc(Nc3ccc(Oc4ccc(C)nc4)c(C)c3)c2c1 | 42.7 µM (active) |
| NCCCC(N)(C(=O)O)C(F)F (stereo not given) | inactive |
| CN1CCN(CCCN2c3ccccc3Sc3ccc(C(F)(F)F)cc32)CC1 | 20.8 µM (active) |
| COc1ccc(-c2oc3cc(OC)ccc3c2C(=O)c2ccc(C#N)cc2)cc1 | inactive |
| Nc1nc2ccc(OC(F)(F)F)cc2s1 | 18.5 µM (active) |
| Cc1c(CN2CCN(C(=O)C(C)C)CC2)sc2c(N3CCOCC3)nc(-c3cnc(N)nc3)nc12 | 1.04 µM (active) |
| Oc1cccc(-c2nc(N3CCOCC3)c3oc4ncccc4c3n2)c1 | 3.02 µM (active) |
| CNCc1ccc(-c2[nH]c3cc(F)cc4c3c2CCNC4=O)cc1 | inactive |
| COc1ccc(-c2ccc3c(N4CCOC[C@H]4C)nc(N4CCOC[C@H]4C)nc3n2)cc1CO | 2.08 µM (active) |
| NC(N)=NC(=O)c1nc(Cl)c(N)nc1N | inactive |
| Cc1cn[nH]c1 | inactive |
| Cc1oncc1C(=O)Nc1ccc(C(F)(F)F)cc1 | inactive |
| NC(=O)c1ccc(I)c([N+](=O)[O-])c1 | inactive |
| Nc1nc2[nH]cc(CCc3ccc(C(=O)N[C@@H](CCC(=O)O)C(=O)O)cc3)c2c(=O)[nH]1 | inactive |
| C[C@]1(c2nc3c(C(N)=O)cccc3[nH]2)CCCN1 | inactive |
| O=C(c1cc(Cc2n[nH]c(=O)c3ccccc23)ccc1F)N1CCN(C(=O)C2CC2)CC1 | inactive |
